# Results from paper PMC11024108.
# Experiments:
# [1] = biological target: Brain acid soluble protein 1 (UniProt Q91XV3); assay: cross-link between two proteins; cross-linking mass spectrometry
# P2X purinoceptor 7 = P2X purinoceptor 7 (UniProt Q9Z1M0); assay: as above
# [2] = biological target: 14-3-3 protein zeta/delta (UniProt P63101); assay: as above
# Ataxin-2 = Ataxin-2 (UniProt Q99700); assay: as above
# [3] = biological target: AP-2 complex subunit beta (UniProt Q9DBG3); assay: as above
# [4] = biological target: AP2-associated protein kinase 1 (UniProt Q3UHJ0); assay: as above
# [5] = biological target: Aconitate hydratase, mitochondrial (UniProt Q99798); assay: as above
# [6] = biological target: Malate dehydrogenase, mitochondrial (UniProt P40926); assay: as above
# [7] = biological target: ATP synthase F(0) complex subunit 8 (UniProt P03928); assay: as above
# [8] = biological target: Trifunctional enzyme subunit alpha, mitochondrial (UniProt P40939); assay: as above
# [9] = biological target: Trifunctional enzyme subunit beta, mitochondrial (UniProt P55084); assay: as above
# Actin, cytoplasmic 1 = Actin, cytoplasmic 1 (UniProt P60710); assay: as above
# Alpha-internexin = Alpha-internexin (UniProt P46660); assay: as above
# [10] = biological target: ATP synthase peripheral stalk subunit d, mitochondrial (UniProt Q9DCX2); assay: as above
# [11] = biological target: ATP synthase F(0) complex subunit e, mitochondrial (UniProt P56385); assay: as above
# Alpha-actinin-2 = Alpha-actinin-2 (UniProt Q9JI91); assay: as above
# [12] = biological target: 14-3-3 protein zeta/delta (UniProt P63104); assay: as above
# [13] = biological target: Actin-binding protein WASF1 (UniProt Q8R5H6); assay: as above
# [14] = biological target: Neurofilament heavy polypeptide (UniProt P19246); assay: as above
# [15] = biological target: Neurofilament medium polypeptide (UniProt P08553); assay: as above
# [16] = biological target: Charged multivesicular body protein 3 (UniProt Q9Y3E7); assay: cross-linking mass spectrometry
# [17] = biological target: Charged multivesicular body protein 2b (UniProt Q9UQN3); assay: cross-link between two proteins; cross-linking mass spectrometry
# [18] = biological target: COMM domain-containing protein 8 (UniProt Q9CZG3); assay: as above
# Calnexin = Calnexin (UniProt P27824); assay: as above
# [19] = biological target: Transmembrane emp24 domain-containing protein 10 (UniProt P49755); assay: as above
# Calreticulin = Calreticulin (UniProt P27797); assay: as above
# Cell adhesion molecule 3 = Cell adhesion molecule 3 (UniProt Q99N28); assay: as above
# [20] = biological target: Cell cycle control protein 50A (UniProt Q8VEK0); assay: as above
# Clathrin heavy chain 1 = Clathrin heavy chain 1 (UniProt Q68FD5); assay: as above
# Clathrin light chain B = Clathrin light chain B (UniProt Q6IRU5); assay: as above
# Cofilin-1 = Cofilin-1 (UniProt P23528); assay: as above
# [21] = biological target: Complement C1q subcomponent subunit C (UniProt Q02105); assay: as above
# Cytochrome c = Cytochrome c (UniProt P99999); assay: as above
# [22] = biological target: Cytochrome c oxidase assembly factor 3 homolog, mitochondrial (UniProt Q9Y2R0); assay: as above
# [23] = biological target: Cytoplasmic FMR1-interacting protein 2 (UniProt Q5SQX6); assay: as above
# [24] = biological target: Cytoplasmic dynein 1 heavy chain 1 (UniProt Q9JHU4); assay: as above
# AP-2 complex subunit beta, sequence (Q9DBG3 whole entry, one chain of several): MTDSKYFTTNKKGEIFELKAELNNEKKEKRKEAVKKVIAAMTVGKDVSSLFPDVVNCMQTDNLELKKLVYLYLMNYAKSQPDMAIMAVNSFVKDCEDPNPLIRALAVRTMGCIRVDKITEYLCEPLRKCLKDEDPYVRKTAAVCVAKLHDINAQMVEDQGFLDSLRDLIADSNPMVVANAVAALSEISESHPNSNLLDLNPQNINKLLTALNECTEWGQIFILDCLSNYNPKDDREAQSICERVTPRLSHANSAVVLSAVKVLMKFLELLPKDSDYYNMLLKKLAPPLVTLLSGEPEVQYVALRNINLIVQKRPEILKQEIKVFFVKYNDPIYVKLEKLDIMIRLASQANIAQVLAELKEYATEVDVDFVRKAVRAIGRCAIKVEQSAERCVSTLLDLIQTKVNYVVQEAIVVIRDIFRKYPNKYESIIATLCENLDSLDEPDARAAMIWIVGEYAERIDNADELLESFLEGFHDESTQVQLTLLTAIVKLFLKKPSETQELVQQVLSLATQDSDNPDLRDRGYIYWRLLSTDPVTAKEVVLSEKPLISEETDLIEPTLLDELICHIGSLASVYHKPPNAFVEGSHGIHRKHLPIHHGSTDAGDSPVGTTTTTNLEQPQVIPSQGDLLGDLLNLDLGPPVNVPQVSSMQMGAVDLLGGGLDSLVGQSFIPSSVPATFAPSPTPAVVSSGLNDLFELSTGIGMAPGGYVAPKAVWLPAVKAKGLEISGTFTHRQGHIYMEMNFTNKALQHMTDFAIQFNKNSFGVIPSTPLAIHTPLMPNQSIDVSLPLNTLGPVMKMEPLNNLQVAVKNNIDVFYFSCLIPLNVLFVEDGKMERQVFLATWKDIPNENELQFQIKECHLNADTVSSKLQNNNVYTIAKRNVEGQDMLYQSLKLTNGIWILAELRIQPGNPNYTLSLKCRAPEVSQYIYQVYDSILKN
# ATP synthase peripheral stalk subunit d, mitochondrial, O75947, sequence (O75947 whole entry): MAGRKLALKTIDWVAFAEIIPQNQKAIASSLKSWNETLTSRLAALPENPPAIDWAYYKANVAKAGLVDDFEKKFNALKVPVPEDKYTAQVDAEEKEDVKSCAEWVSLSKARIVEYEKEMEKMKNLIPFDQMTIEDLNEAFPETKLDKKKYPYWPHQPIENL
# Alpha-internexin, sequence (P46660 whole entry): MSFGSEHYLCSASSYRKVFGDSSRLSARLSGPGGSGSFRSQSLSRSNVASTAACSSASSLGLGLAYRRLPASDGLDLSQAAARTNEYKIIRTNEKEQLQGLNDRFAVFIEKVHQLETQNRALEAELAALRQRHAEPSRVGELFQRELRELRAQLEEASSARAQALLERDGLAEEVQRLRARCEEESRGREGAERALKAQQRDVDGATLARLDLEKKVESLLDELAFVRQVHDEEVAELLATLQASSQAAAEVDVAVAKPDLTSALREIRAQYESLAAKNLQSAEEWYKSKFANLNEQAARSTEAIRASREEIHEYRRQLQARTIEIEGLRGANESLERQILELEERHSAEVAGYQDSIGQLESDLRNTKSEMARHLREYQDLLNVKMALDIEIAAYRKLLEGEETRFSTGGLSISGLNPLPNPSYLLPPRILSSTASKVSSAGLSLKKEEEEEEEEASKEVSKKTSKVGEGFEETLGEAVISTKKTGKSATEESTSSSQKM
# Peptidyl-prolyl cis-trans isomerase B, P23284, sequence (P23284 whole entry): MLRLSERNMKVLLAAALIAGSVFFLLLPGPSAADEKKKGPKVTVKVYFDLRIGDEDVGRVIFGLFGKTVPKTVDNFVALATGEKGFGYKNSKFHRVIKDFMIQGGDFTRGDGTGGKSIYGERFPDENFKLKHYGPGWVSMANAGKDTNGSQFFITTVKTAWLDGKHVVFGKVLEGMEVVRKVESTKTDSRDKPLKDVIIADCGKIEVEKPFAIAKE
# AP2-associated protein kinase 1, sequence (Q3UHJ0 whole entry): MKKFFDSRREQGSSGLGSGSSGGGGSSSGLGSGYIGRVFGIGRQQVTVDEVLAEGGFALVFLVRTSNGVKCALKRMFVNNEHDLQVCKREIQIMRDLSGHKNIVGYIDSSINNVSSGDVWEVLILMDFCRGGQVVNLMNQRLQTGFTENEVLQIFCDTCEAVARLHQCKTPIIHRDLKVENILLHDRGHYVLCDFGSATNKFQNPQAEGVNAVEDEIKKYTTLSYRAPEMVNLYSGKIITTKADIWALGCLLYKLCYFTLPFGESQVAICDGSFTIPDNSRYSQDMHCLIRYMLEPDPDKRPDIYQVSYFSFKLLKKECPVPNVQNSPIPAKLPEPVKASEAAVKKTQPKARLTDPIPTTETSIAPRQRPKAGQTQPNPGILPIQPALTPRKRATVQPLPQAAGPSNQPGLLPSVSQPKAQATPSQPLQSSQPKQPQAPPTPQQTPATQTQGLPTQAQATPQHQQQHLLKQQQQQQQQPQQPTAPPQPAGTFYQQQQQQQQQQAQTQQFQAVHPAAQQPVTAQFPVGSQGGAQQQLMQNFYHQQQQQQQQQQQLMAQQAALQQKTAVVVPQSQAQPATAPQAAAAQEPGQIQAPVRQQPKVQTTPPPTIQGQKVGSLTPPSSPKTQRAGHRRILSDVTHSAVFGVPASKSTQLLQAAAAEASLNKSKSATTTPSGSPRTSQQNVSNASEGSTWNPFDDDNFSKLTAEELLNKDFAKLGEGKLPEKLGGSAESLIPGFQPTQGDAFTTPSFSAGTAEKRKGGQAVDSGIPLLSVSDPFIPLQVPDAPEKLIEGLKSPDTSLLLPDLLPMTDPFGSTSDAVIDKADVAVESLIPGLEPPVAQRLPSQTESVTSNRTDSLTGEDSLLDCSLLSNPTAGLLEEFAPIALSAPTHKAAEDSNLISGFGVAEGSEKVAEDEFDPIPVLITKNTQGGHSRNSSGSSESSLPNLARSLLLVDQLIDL
# Glyceraldehyde-3-phosphate dehydrogenase, P16858, sequence (P16858 whole entry): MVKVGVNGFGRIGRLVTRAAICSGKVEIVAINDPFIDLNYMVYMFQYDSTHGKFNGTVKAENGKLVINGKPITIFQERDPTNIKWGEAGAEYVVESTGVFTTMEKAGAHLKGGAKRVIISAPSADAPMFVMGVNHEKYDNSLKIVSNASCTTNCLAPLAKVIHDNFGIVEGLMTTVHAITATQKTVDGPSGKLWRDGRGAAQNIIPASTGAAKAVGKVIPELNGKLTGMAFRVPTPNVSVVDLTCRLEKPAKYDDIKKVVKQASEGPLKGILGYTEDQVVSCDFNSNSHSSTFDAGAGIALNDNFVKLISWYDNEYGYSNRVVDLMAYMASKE
# Charged multivesicular body protein 2b, sequence (Q9UQN3 whole entry, the tested form may be a part): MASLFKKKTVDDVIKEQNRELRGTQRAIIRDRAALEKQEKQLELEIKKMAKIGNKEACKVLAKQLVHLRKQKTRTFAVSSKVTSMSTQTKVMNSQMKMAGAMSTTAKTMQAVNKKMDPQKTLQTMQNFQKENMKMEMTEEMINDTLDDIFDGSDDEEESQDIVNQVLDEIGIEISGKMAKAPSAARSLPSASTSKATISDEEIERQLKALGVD
# Charged multivesicular body protein 3, sequence (Q9Y3E7 whole entry): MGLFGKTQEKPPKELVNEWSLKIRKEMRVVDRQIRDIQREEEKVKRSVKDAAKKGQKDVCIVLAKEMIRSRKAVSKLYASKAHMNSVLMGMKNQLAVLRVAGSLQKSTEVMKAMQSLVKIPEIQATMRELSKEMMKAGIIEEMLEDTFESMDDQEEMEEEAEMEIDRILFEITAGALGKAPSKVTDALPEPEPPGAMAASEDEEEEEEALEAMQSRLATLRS
# P2X purinoceptor 7, sequence (Q9Z1M0 whole entry): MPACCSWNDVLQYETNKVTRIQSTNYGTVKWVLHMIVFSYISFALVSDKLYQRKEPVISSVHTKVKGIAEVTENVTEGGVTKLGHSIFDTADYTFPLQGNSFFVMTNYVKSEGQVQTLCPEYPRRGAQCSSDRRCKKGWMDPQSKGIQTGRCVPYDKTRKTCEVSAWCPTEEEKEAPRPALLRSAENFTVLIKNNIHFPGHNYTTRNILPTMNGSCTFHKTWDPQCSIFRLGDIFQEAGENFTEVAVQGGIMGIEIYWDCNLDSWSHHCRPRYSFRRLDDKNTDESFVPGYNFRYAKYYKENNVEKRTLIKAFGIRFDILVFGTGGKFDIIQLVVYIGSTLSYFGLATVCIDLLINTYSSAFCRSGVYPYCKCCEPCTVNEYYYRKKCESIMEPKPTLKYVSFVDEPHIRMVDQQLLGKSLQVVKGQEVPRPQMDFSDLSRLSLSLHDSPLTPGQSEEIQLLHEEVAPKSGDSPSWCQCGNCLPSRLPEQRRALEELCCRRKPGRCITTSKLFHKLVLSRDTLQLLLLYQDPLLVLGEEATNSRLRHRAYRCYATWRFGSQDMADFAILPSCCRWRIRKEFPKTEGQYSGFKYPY
# Actin-binding protein WASF1, sequence (Q8R5H6 whole entry): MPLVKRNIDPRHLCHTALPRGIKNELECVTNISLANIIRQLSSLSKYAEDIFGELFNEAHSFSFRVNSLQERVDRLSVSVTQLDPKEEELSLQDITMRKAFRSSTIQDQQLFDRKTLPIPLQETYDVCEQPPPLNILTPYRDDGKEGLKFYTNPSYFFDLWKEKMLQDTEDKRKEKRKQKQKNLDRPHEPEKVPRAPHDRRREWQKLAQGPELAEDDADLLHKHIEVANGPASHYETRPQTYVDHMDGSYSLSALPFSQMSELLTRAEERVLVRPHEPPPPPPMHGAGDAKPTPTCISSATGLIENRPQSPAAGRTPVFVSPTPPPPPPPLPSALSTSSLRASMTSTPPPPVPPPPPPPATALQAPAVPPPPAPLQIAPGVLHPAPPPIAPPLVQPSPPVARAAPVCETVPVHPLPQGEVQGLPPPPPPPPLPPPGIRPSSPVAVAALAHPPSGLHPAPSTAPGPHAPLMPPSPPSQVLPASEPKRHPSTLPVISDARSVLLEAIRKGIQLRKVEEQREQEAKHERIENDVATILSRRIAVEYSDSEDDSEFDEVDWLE
# Cofilin-1, sequence (P23528 whole entry): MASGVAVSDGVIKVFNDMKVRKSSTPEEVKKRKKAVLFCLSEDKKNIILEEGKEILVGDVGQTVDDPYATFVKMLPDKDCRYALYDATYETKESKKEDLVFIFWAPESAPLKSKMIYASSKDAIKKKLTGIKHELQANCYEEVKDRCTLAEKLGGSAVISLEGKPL
# ATP synthase F(0) complex subunit e, mitochondrial, sequence (P56385 whole entry, one chain of several): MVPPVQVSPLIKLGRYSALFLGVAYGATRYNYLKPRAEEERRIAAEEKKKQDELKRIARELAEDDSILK
substance,measurement,setting,value
"Glyceraldehyde-3-phosphate dehydrogenase, P16858",listed as a hit,[1],yes
same,listed as a hit,P2X purinoceptor 7,yes
"14-3-3 protein gamma, P61982",listed as a hit,[2],yes
"Ataxin-2-like protein, Q8WWM7",listed as a hit,Ataxin-2,yes
"AP-2 complex subunit alpha-1, P17426",listed as a hit,[3],yes
same,listed as a hit,[4],yes
"Fumarate hydratase, mitochondrial, P07954",listed as a hit,[5],yes
same,listed as a hit,[6],yes
"SH3-containing GRB2-like protein 3-interacting protein 1, Q8VD37",listed as a hit,[3],yes
"ATP synthase peripheral stalk subunit d, mitochondrial, O75947",listed as a hit,[7],yes
same,listed as a hit,[8],yes
same,listed as a hit,[9],yes
"WD repeat-containing protein 1, O88342",listed as a hit,"Actin, cytoplasmic 1",yes
"Neurofilament heavy polypeptide, P19246",listed as a hit,Alpha-internexin,yes
"ATP synthase peripheral stalk subunit F6, mitochondrial, P97450",listed as a hit,[10],yes
"Adaptin ear-binding coat-associated protein 1, Q9CR95",listed as a hit,[3],yes
"Adenylyl cyclase-associated protein 1, P40124",listed as a hit,"Actin, cytoplasmic 1",yes
"Trifunctional enzyme subunit beta, mitochondrial, P55084",listed as a hit,[11],yes
"Synaptopodin, Q8CC35",listed as a hit,Alpha-actinin-2,yes
"AP-2 complex subunit mu, P84091",listed as a hit,[3],yes
same,listed as a hit,[4],yes
"14-3-3 protein gamma, P61981",listed as a hit,[12],yes
"Cytoplasmic FMR1-interacting protein 2, Q5SQX6",listed as a hit,[13],yes
"Neurofilament light polypeptide, P08551",listed as a hit,Alpha-internexin,yes
same,listed as a hit,[14],yes
same,listed as a hit,[15],yes
"Charged multivesicular body protein 1a, Q9HD42",listed as a hit,[16],yes
same,listed as a hit,[17],yes
"COMM domain-containing protein 1, Q8K4M5",listed as a hit,[18],yes
"Peptidyl-prolyl cis-trans isomerase B, P23284",listed as a hit,Calnexin,yes
same,listed as a hit,[19],yes
"Endoplasmic reticulum chaperone BiP, P11021",listed as a hit,Calreticulin,yes
"Cell adhesion molecule 2, Q8BLQ9",listed as a hit,Cell adhesion molecule 3,yes
"Phospholipid-transporting ATPase IA, P70704",listed as a hit,[20],yes
"Clathrin light chain A, O08585",listed as a hit,Clathrin heavy chain 1,yes
"Clathrin heavy chain 1, Q68FD5",listed as a hit,Clathrin light chain B,yes
"WD repeat-containing protein 1, O75083",listed as a hit,Cofilin-1,yes
"Complement C1q subcomponent subunit A, P98086",listed as a hit,[21],yes
"Holocytochrome c-type synthase, P53701",listed as a hit,Cytochrome c,yes
"COX assembly mitochondrial protein homolog, Q7Z7K0",listed as a hit,[22],yes
"Nck-associated protein 1, P28660",listed as a hit,[23],yes
"Cytoplasmic dynein 1 light intermediate chain 2, Q6PDL0",listed as a hit,[24],yes
"Cytoplasmic dynein 1 light intermediate chain 1, Q8R1Q8",listed as a hit,[24],yes
